# Reference: PubChem BioAssay (EPA / NIEHS)
# Results filed as inconclusive are left out. The source made the active and inactive calls. Rule for the calls: active = hit-call score of the fitted dose curve at least 0.9, where 1 is the maximum; inconclusive = response in the unintended direction; inactive = score below 0.9.
# Read-out: alkyl and aryl transferase (GSTA2), GSTA2 (gene 2939)
# Assay: CLD_GSTA2_48hr: CellzDirect (CLD) Gene Expression Assay for alkyl and aryl transferase (GSTA2) at 48 hours (AID 2283708);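 note: active means mRNA induction above DMSO vehicle baseline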
# Protocol: CLD_48hr is a cell-based, multiplexed-readout assay that uses hepatocyte, a human liver primary cell, with measurements taken at 48 hours after chemical dosing in a 96-well plate.CLD_GSTA2_48hr is one of 16 assay component(s) measured or calculated from the CLD_48hr assay. It is designed to make measurements of mRNA induction, a form of inducible reporter, as detected with chemiluminescence signals by Quantitative Nuclease Protection Assay (qNPA) technology.Data from the assay component CLD_GSTA2_48hr was analyzed at the endpoint, CLD_GSTA2_48hr, in the positive analysis fitting direction relative to DMSO as the negative control and baseline of activity. Using a type of inducible reporter, gain-of-signal activity can be used to understand changes in the reporter gene as they relate to the gene GSTA2. Furthermore, this assay endpoint can be referred to as a primary readout. To generalize the intended target to other relatable targets, this assay endpoint is annotated to the transferase intended target family, where subfamily is alkyl and aryl transferase.
# Human hepatocyte cultures were treated daily for two consecutive days with fresh dosing solutions containing appropriate concentrations of the 320 ToxCast chemicals (chemical identities were blinded to CellzDirect and other ToxCast collaborators), vehicle control (0.2% DMSO), and positive control inducers as summarized in Table 1. […] These replicate data, coupled with internal replicates designed within the blinded ToxCast chemical library, provided additional data to evaluate interindividual differences between hepatocyte preparations and their potential impact on chemical profiles.Cell morphology and integrity were evaluated using phase-contrast microscopy as an indicator of hepatocyte cell health (Tyson & Green, 1987). Cultures for each treatment group (i.e., media, vehicle [0.2% DMSO], positive control inducers [multiple concentrations], and the ToxCast chemicals [multiple concentrations]) were observed and cell morphology was assessed relative to vehicle control cultures at each harvest time point (0, 6, 24, or 48 h). […] Images were evaluated at the conclusion of the study to assess changes in cell integrity and account for the effects of chemical exposure on uncharacteristic changes in concentration-dependent gene expression profiles. The results from these determinations of apparent cytotoxicity were annotated (yes/no) alongside the corresponding qNPA data for reference.At the conclusion of each treatment period, hepatocyte cultures (96-well) were washed with 1 volume of HBSS, lysed by addition of 25 ul ArrayPlate lysis buffer (HTG, Tucson, AZ), and 70 ul/well of Denaturation Oil, denatured by incubation at 95C for 10 min, and frozen at approximately -70C until analysis by nuclease protection assay (qNPA) (Roberts et al., 2007). For qNPA analysis, cell lysates were thawed at 50C for approximately 30 min, qNPA probes were added, and samples were incubated at 95C for 10 min to begin the detection process by denaturing the target RNA, dissociating the duplexes and secondary structure hybridization. At the conclusion of the hybridization period, S1 nuclease reagent was added to each sample to digest all nonprotected nucleotides at 50C for 60-90 min. At the conclusion of the S1 nuclease digestions, all reactions were stopped by transfer of all the samples to fresh plates containing stop solution and incubated at 95C for 15 min to deactivate the enzyme, dissociate the mRNA/ DNA probe heterodimers, and hydrolyze the resulting single stranded mRNA, leaving a stoichiometric amount of single-stranded DNA nuclease protection probe, unmodified in sequence, as the only intact oligonucleotide left in the sample. Neutralization solution was subsequently applied to cooled (room temperature) plates, and samples were transferred to ArrayPlates for overnight incubations at 50Cto allow probes to be captured onto programmed locations on the ArrayPlates. […]
SMILES,outcome,AC50
CCOC(=O)CC(SP(=S)(OC)OC)C(=O)OCC (stereo not given),inactive,
COC(=O)C(C)Oc1ccc(Oc2ccc(Cl)cc2Cl)cc1 (stereo not given),inactive,
Cc1ccc(-c2c(Cl)nc(C#N)n2S(=O)(=O)N(C)C)cc1,inactive,
Fc1ccc(Oc2ccnc3cc(Cl)cc(Cl)c23)cc1,inactive,
CO/C=C(/C(=O)OC)c1ccccc1Oc1cc(Oc2ccccc2C#N)ncn1,,20 µM (active)
COc1nc(C)nc(NC(=O)NS(=O)(=O)c2ccccc2Cl)n1,inactive,
COc1cnc(OC)n2nc(NS(=O)(=O)c3c(OCC(F)F)cccc3C(F)(F)F)nc12,inactive,
C#CCOS(=O)OC1CCCCC1Oc1ccc(C(C)(C)C)cc1 (stereo not given),inactive,
COP(N)(=O)SC (stereo not given),inactive,
CCNc1nc(Cl)nc(NC(C)C)n1,inactive,
OC(c1ccc(Cl)cc1)(c1cncnc1)c1ccccc1Cl (stereo not given),,15.8 µM (active)
COc1nc(C)nc(NC(=O)NS(=O)(=O)c2ccccc2CCC(F)(F)F)n1,inactive,
CC(C)C1(C)N=C(c2nc3ccccc3cc2C(=O)O)NC1=O (stereo not given),inactive,
CCCC1COC(Cn2cncn2)(c2ccc(Cl)cc2Cl)O1 (stereo not given),inactive,
CCc1nn(C)c(C(=O)NCc2ccc(C(C)(C)C)cc2)c1Cl,inactive,
CC1COC(Cn2cncn2)(c2ccc(Oc3ccc(Cl)cc3)cc2Cl)O1 (stereo not given),inactive,
COC(=O)c1ccccc1C(=O)OC,inactive,
CCOC(=O)C(Cl)Cc1cc(-n2nc(C)n(C(F)F)c2=O)c(F)cc1Cl (stereo not given),inactive,
N#Cc1cc(Br)c(O)c(Br)c1,inactive,
CCCN(CCC)c1c([N+](=O)[O-])cc(S(N)(=O)=O)cc1[N+](=O)[O-],inactive,

SMILES,outcome,AC50
CC(C)(C)c1ccc(CSc2cnn(C(C)(C)C)c(=O)c2Cl)cc1,inactive,
O=C(O)c1nc(Cl)ccc1Cl,inactive,
CCOc1cc(Oc2ccc(C(F)(F)F)cc2Cl)ccc1[N+](=O)[O-],inactive,
CC(C)Oc1cc(-n2nc(C(C)(C)C)oc2=O)c(Cl)cc1Cl,inactive,
CNC(=O)ON=CC(C)(C)SC,inactive,
Oc1ccccc1-c1ccccc1,inactive,
CCCCNC(=O)OCC#CI,inactive,
C=CCC1=C(C)C(OC(=O)C2C(C=C(C)C)C2(C)C)CC1=O (stereo not given),inactive,
CC(Oc1ccc(Cl)cc1Cl)C(=O)O (stereo not given),inactive,
C=CC1(C)OC(=O)N(c2cc(Cl)cc(Cl)c2)C1=O (stereo not given),inactive,
CN(C)C(=S)SSC(=S)N(C)C,inactive,
CCCCOC(=O)c1ccccc1C(=O)OCCCC,inactive,
CNC(=S)S,inactive,
CCON=C(CC)C1=C(O)CC(c2c(C)cc(C)cc2C)CC1=O (stereo not given),inactive,
Cc1c(F)c(F)c(COC(=O)C2C(/C=C(\Cl)C(F)(F)F)C2(C)C)c(F)c1F (stereo not given),inactive,
CCCCNC(=O)n1c(NC(=O)OC)nc2ccccc21,inactive,
COC(=O)N(OC)c1ccccc1COc1ccn(-c2ccc(Cl)cc2)n1,,33.8 µM (active)
C=CCC1=C(C)[C@@H](OC(=O)[C@@H]2[C@@H](C=C(C)C)C2(C)C)CC1=O,inactive,
COC(=O)C=C(C)OP(=O)(OC)OC,inactive,
N#Cc1nn(-c2c(Cl)cc(C(F)(F)F)cc2Cl)c(N)c1S(=O)C(F)(F)F (stereo not given),,4.25 µM (active)
